Results taken from PubChem BioAssay (Tox21).
Inconclusive results are not listed. Calls of active or inactive are those of the source. Unless noted, calls follow the shape of the dose curve; as a rule, active = well fitted curve in the direction sought with a large enough effect in the repeat runs; inconclusive = weak or mixed curves; inactive = no such curve, though single readings can be large; an effect the other way counts as inactive or inconclusive.

What was measured:
[1] = qHTS assay to identify small molecule agonists of the sonic hedgehog signaling (Shh) pathway (AID 1259368; calls by dose curve; also: series mostly up to about 92 µM; nearly all actives have a fitted effect of over 15% in size)
Outline: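 NIH/3T3-derived 3T3Gli1-Luc cells carrying a stably integrated Gli1 response element–firefly luciferase reporter were plated, left 4 hr at 37 C, then given compounds in DMSO for 24 hr. Luminescence was read 30 min after adding luciferase reagent.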

[2] = qHTS assay to identify small molecule antagonists of the sonic hedgehog signaling (Shh) pathway (AID 1259369; calls by dose curve; also: nearly all actives have a fitted effect of over 45% in size; also: potency is read from the fitted curve at half-maximal effect)
Outline: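 NIH/3T3-derived 3T3Gli1-Luc cells with stably integrated Gli1-Luc reporter were preincubated 4hr at 37 C, then given compounds in DMSO plus Shh conditioned medium and incubated 24hr. Firefly luciferase luminescence read after 30min reagent at room temperature.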

[3] = biological target: Estrogen receptor beta (Homo sapiens) (UniProt Q92731); test: qHTS assay to identify small molecule agonists of the estrogen receptor beta (ER-beta) signaling pathway (AID 1259377; active = well fitted activation curve with a large enough effect in the signal ratio in the repeat runs, not every such curve was filed as active; the % refers to the signal ratio)
Outline: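 ER-beta-UAS-bla HEK293T (GripTite) cells carrying a UAS-driven beta-lactamase reporter, in medium with 2% charcoal-stripped FBS, were exposed to compounds for 16 hr at 37C; LiveBLAzer B/G FRET substrate was then added and fluorescence read after 2 hours at room temperature.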

[4] = qHTS assay to identify small molecule agonists of the androgen receptor (AR) signaling pathway in the presence of an antagonist - cell viability counter screen (AID 1259379); also: series mostly up to about 92 µM; nearly all actives have a fitted effect of over 25% in size
Outline: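 MDA-kb2 human breast carcinoma cells (stable MMTV-luciferase, AR/GR responsive) were seeded 3,000 cells/well, pre-incubated 5 hr at 37C without CO2, then given 3.0uM nilutamide and compounds at 15 concentrations for 16 hr. Viability was read by CellTiter-Fluor fluorescence.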

[5] = qHTS assay to identify small molecule agonists of the estrogen receptor beta (ER-beta) signaling pathway - cell viability counter screen (AID 1259380); also: nearly all actives have a fitted effect of over 30% in size
Outline: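 ER-beta-UAS-bla HEK293T cells in medium with 2% charcoal-stripped FBS were preincubated 6 hr at 37C, dosed with compound in DMSO for 16 hr, then after the bla read, CellTiter-Glo was added for 30 min at room temperature; luminescence recorded.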

[6] = qHTS assay to identify small molecule antagonists of the estrogen receptor beta (ER-beta) signaling pathway - cell viability counter screen (AID 1259382); also: series mostly up to about 92 µM; nearly all actives have a fitted effect of over 55% in size
Outline: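 ER-beta-UAS-bla HEK293T cells (2,000/well, 2% charcoal-stripped FBS) were pre-incubated 6 hr at 37C, then given compound plus 1nM final 17-beta-estradiol for 16 hr. Viability was read in the same wells by CellTiter-Glo luminescence after 30 min at room temperature.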

[7] = biological target: Estrogen receptor (Homo sapiens) (UniProt P03372); test: qHTS assay to identify small molecule agonists of the estrogen receptor alpha (ER-alpha) signaling pathway in the presence of an antagonist (AID 1259383; calls by dose curve; also: top concentration of the series differs between compounds; nearly all actives have a fitted effect of over 15% in size)
Outline: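 VM7Luc4E2 cells (endogenous full-length ER-alpha, 4×ERE-luciferase) were precultured 5 days in phenol red-free medium with 10% charcoal-stripped FBS, given 10.0nM ICI-182,780 (final), then treated with compounds at 15 concentrations for 22hr at 37C; luminescence read with ONE-Glo.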

[8] = qHTS assay to identify small molecule agonists or antagonists of the thyroid stimulating hormone receptor (TSHR) signaling pathway - wild type cell line counter screen (AID 1259384; calls by dose curve)
Outline: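 Wild-type HEK293 cells were plated 18 h at 37 C/5% CO2, pin-dosed with compound plus Ro20-1724 medium, held 30 min at room temperature, then given cAMP-d2 and anti-cAMP-cryptate; fluorescence was read after 1 h. Fifteen concentrations, triplicate.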

[9] = biological target: Thyrotropin receptor (Homo sapiens) (UniProt P16473); test: qHTS assay to identify small molecule antagonists of the thyroid stimulating hormone receptor (TSHR) signaling pathway (AID 1259385; calls by dose curve; also: nearly all actives have a fitted effect of over 20% in size)
Outline: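 TSHR-HEK293 cells were plated and held 18 h at 37C/5% CO2, then given compound plus Ro20-1724 and stimulated with TSH at 1.5 ng/mL final. After 30 min at room temperature, cAMP was detected with cAMP-d2/anti-cAMP-cryptate (1 h) by fluorescence.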

[10] = biological target: Progesterone receptor (Homo sapiens) (UniProt P06401); test: qHTS assay to identify small molecule agonists of the progesterone receptor (PR) signaling pathway (AID 1346784; calls by dose curve; also: nearly all actives have a fitted effect of over 30% in size; also: potency is read from the fitted curve at half-maximal effect)
Outline: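 PR-UAS-bla HEK 293T cells carrying a UAS-driven beta-lactamase reporter were seeded in medium with 2% charcoal-stripped FBS, preincubated 6 hr at 37C, then exposed to compounds in DMSO for 16 hr; agonism was read by LiveBLAzer B/G FRET fluorescence.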

[11] = biological target: Progesterone receptor (Homo sapiens) (UniProt P06401); test: qHTS assay to identify small molecule antagonists of the progesterone receptor (PR) signaling pathway (AID 1346795; active = well fitted inhibition curve with a large enough effect in the signal ratio in the repeat runs, not every such curve was filed as active; the % refers to the signal ratio; also: potency is read from the fitted curve at half-maximal effect)
Outline: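 PR-UAS-bla HEK293T cells carrying a UAS-driven beta-lactamase reporter were plated in medium with 2% charcoal-stripped FBS and rested 6 hr at 37C. Compounds were added with 1 nM R5020 (final) for 16 hr, then FRET substrate loaded 2 hr at room temperature.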

[12] = qHTS assay to identify small molecule antagonists of the progesterone receptor (PR) signaling pathway - cell viability counter screen (AID 1346798); also: series mostly up to about 92 µM; nearly all actives have a fitted effect of over 50% in size
Outline: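 PR-UAS-bla HEK293T cells in medium with 2% charcoal-stripped FBS were treated with compounds plus R5020 for 16 hr at 37C. Cell viability was then read by CellTiter-Glo luminescence after 30 min at room temperature in the same wells.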

[13] = qHTS assay to identify small molecule agonists of the progesterone receptor (PR) signaling pathway - cell viability counter screen (AID 1346799; calls by dose curve; also: nearly all actives have a fitted effect of over 45% in size)
Outline: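 PR-UAS-bla HEK293T cells, 3,000 per well in medium with 2% charcoal-stripped FBS, were preincubated 6 hr at 37C, then exposed to compounds for 16 hr; viability was read as CellTiter-Glo luminescence after 30 min at room temperature.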

[14] = qHTS assay to identify small molecule antagonists of the TGF-beta/Smad signaling pathway - cell viability counter screen (AID 1346824); also: nearly all actives have a fitted effect of over 50% in size
Outline: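 SBE-bla HEK 293T cells were plated overnight at 37 C, then given compounds in DMSO plus TGF-beta1 (added as 0.25 ng/mL solution) for 5 hr. After the bla read, CellTiter-Glo was added to the same wells and luminescence read after 30 min at room temperature.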

[15] = qHTS assay to identify small molecule agonists of the TGF-beta/Smad signaling pathway - cell viability counter screen (AID 1346829); also: top concentration of the series differs between compounds; nearly all actives have a fitted effect of over 45% in size
Outline: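 SBE-bla HEK 293T cells plated overnight, compound exposure 5 hr at 37 C. Viability read in the same wells by CellTiter-Glo luminescence after 30 min at room temperature, following the beta-lactamase read.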

[16] = qHTS assay to identify small molecule agonists of the TGF-beta/Smad signaling pathway (AID 1346859; active = well fitted activation curve with a large enough effect in the signal ratio in the repeat runs, not every such curve was filed as active; the % refers to the signal ratio; also: series mostly up to about 77 µM)
Outline: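 HEK 293T cells stably carrying a beta-lactamase reporter driven by the Smad binding element were seeded overnight, exposed to DMSO-dissolved compounds for 5 hr at 37 C, 5% CO2, then loaded with FRET substrate for 2 hr at room temperature.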

[17] = qHTS assay to identify small molecule agonists of the estrogen receptor alpha (ER-alpha) signaling pathway in the presence of an antagonist - cell viability counter screen (AID 1259386);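 also: series mostly up to about 92 µM; cells exposed to compounds for 22 h at 37 °C before the viability read; nearly all actives have a fitted effect of over 30% in size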
Outline: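 VM7Luc4E2 cells (endogenous full-length ER-alpha, 4×ERE-luciferase) were held 5 days in phenol red-free medium with 10% charcoal-stripped FBS, plated, then given 10.0nM ICI-182,780 and compounds at 15 concentrations for 22hr at 37C; viability read by CellTiter-Fluor fluorescence.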

[18] = biological target: Androgen receptor (Homo sapiens) (UniProt P10275); test: qHTS assay to identify small molecule agonists of the androgen receptor (AR) signaling pathway in the presence of an antagonist (AID 1259381; calls by dose curve; also: nearly all actives have a fitted effect of over 15% in size)
Outline: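 MDA-kb2 human breast carcinoma cells carrying an MMTV-luciferase reporter (AR- and GR-responsive) were treated with compounds at 15 concentrations plus 3.0uM final nilutamide for 16hr at 37C without CO2; luminescence was read after ONE-Glo addition.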

[19] = biological target: Thyrotropin-releasing hormone receptor (Homo sapiens) (UniProt P34981); test: qHTS assay to identify small molecule antagonists of the thyrotropin-releasing hormone receptor (TRHR) signaling pathway (AID 1346877; active = well fitted inhibition curve with a large enough effect in the repeat runs, not every such curve was filed as active; also: series mostly up to about 51 µM)
Outline: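 TRHR-expressing HEK293 cells were seeded, cultured 18 h at 37 °C, then loaded with calcium dye for 2 h. Compounds were pre-incubated 5 min at room temperature before 1 nM TRH (final) was added, and kinetic fluorescence was recorded for 3 min.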
% is scaled to controls: 0 for no effect and ±100 for the full control effect.

Chain of Thyrotropin receptor (Homo sapiens) (P16473 whole entry, looked up): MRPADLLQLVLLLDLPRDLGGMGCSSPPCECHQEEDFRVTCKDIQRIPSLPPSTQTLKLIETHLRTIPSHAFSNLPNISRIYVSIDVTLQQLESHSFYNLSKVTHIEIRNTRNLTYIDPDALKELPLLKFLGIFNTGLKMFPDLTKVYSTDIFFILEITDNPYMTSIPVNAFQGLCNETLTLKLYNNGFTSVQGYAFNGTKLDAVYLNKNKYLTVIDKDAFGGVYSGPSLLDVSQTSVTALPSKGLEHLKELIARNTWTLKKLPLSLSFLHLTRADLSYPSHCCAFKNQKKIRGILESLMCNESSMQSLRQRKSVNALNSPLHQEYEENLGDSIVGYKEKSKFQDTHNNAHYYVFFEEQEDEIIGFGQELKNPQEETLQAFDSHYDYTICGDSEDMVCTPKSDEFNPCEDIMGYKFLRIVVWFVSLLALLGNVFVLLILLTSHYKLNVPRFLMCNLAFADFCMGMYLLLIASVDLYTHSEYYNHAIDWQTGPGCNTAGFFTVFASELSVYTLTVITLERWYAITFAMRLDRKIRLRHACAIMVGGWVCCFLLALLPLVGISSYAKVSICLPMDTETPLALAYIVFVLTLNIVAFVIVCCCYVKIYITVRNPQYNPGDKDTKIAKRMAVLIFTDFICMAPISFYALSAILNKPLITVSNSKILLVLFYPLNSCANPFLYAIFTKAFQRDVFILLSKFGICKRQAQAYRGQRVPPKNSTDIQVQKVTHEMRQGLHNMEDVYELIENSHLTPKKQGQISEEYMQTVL
Chain of Estrogen receptor beta (Homo sapiens) (Q92731 whole entry, looked up): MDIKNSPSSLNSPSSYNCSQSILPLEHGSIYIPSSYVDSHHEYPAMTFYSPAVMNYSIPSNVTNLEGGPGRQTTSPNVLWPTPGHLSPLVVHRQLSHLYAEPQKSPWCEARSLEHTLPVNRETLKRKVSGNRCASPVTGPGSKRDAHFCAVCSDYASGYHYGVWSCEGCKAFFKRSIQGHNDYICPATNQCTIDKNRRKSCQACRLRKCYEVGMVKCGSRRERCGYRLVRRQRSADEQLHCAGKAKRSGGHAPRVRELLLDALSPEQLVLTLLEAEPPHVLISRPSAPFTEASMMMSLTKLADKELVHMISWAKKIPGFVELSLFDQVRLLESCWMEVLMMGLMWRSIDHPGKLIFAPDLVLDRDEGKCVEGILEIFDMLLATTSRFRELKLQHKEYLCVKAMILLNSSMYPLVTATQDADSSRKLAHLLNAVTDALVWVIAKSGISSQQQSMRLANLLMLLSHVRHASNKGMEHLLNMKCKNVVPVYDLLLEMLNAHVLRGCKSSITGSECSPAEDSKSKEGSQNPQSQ
Chain of Estrogen receptor (Homo sapiens) (P03372 whole entry, looked up): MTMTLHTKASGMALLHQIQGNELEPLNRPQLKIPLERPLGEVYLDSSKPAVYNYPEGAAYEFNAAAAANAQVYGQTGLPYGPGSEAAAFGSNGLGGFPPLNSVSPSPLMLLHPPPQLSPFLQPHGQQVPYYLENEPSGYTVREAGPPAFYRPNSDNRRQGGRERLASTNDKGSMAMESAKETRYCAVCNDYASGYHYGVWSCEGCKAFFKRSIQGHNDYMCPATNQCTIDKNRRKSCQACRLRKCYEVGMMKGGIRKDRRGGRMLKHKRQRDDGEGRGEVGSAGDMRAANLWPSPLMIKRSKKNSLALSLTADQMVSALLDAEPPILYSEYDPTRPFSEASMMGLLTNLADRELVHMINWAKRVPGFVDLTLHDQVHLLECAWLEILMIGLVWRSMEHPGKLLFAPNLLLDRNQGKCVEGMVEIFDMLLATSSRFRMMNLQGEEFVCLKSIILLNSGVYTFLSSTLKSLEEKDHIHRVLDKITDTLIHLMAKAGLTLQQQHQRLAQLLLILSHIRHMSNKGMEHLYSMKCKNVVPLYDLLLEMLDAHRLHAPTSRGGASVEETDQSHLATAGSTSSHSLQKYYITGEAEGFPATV
Chain of Progesterone receptor (Homo sapiens) (P06401 whole entry, looked up): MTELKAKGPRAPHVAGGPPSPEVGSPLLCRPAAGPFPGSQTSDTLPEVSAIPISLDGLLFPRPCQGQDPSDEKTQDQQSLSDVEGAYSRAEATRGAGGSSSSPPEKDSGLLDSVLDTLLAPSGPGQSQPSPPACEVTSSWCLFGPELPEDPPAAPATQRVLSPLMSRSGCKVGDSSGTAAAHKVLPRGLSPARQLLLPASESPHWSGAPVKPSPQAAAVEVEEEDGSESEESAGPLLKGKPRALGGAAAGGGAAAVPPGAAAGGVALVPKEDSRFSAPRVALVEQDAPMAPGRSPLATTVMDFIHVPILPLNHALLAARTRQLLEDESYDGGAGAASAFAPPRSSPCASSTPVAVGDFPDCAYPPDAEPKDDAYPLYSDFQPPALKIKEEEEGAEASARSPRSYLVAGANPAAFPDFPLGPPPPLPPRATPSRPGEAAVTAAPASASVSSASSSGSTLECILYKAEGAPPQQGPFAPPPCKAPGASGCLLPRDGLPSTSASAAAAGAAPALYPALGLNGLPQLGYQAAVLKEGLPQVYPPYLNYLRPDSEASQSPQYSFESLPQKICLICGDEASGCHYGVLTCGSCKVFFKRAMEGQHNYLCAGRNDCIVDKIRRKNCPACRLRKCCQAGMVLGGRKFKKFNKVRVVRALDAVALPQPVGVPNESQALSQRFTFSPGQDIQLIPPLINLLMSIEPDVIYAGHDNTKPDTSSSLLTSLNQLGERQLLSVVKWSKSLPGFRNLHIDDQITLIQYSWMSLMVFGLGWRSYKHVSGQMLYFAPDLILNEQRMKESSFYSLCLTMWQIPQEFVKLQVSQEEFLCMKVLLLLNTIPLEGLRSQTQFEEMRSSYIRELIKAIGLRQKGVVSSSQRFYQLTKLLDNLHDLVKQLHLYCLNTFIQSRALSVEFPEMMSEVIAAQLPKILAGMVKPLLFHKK
Chain of Thyrotropin-releasing hormone receptor (Homo sapiens) (P34981 whole entry, looked up): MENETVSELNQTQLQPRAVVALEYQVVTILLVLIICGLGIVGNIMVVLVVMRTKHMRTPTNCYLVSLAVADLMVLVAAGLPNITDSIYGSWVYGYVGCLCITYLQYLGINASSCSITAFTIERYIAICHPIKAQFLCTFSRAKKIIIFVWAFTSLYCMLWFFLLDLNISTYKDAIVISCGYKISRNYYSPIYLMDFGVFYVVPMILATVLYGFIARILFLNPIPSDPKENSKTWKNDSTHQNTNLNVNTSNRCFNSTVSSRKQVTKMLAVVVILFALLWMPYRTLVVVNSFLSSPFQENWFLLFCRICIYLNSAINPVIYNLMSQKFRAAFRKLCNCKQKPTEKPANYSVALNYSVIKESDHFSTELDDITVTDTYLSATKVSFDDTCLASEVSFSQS
Chain of Androgen receptor (Homo sapiens) (P10275 whole entry, looked up): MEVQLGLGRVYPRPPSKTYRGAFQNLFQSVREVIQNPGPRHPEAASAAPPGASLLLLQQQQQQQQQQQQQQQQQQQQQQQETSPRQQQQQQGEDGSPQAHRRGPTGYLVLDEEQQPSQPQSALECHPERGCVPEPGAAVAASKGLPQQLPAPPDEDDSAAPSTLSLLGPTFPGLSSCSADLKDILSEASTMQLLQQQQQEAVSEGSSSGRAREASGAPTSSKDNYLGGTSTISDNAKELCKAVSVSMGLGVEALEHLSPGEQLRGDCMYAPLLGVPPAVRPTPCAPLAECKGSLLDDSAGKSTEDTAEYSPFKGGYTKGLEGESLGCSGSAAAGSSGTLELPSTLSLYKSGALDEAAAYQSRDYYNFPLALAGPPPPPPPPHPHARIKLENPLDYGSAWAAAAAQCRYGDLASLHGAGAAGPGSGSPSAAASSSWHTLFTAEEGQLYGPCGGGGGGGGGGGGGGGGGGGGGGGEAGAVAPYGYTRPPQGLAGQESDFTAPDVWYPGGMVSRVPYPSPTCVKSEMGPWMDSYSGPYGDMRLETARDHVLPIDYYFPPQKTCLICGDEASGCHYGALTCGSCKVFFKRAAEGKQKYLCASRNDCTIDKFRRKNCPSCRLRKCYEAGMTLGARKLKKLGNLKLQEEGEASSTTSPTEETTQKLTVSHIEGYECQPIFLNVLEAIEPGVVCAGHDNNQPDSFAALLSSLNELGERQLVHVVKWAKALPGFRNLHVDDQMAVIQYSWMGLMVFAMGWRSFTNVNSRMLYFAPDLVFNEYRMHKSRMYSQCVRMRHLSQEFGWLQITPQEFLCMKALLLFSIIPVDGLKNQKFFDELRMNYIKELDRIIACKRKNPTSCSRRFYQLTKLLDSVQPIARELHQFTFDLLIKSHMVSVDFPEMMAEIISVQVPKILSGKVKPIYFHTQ

C=CCCCCCCCCCCCCCCCC
active: Potency [10] 733 nM
inactive: activity change [1] 0.635% [at 8.39 µM, stronger effect = higher value] | activity change, negative = inhibition [2] 12.7% [at 8.39 µM] | activation [3] -1.08% [at 8.39 µM] | activity change, negative = cytotoxicity [4] 0.762% [at 8.39 µM] | activity change, negative = cytotoxicity [5] 5.49% [at 8.39 µM] | activity change, negative = cytotoxicity [6] -0.694% [at 8.39 µM] | activation [7] -0.131% [at 8.39 µM] | cAMP activity change [8] -0.74% [at 8.39 µM] | activity change, negative = inhibition [9] -0.238% [at 8.39 µM] | activity change, negative = inhibition [11] 15.4% [at 8.39 µM] | activity change, negative = cytotoxicity [12] 4.23% [at 8.39 µM] | activity change, negative = cytotoxicity [13] 14.5% [at 8.39 µM] | viability change, negative = cytotoxic [14] 2.26% [at 6.97 µM] | activity change, negative = cytotoxicity [15] 3.28% [at 6.97 µM] | activation [16] 2.93% [at 6.97 µM]

CCCCCCOC(=O)C(C)C
inactive: Potency [1] | Potency [2] | Potency [3] | Potency [4] | Potency [5] | Potency [6] | outcome [8] | Potency [9] | Potency [17] | Potency [11] | Potency [12] | Potency [13] | outcome [14] | outcome [15] | outcome [16]

CN(C(=O)C(Cl)Cl)c1ccc(OC(=O)c2ccco2)cc1
inactive: Potency [1] | Potency [2] | Potency [3] | Potency [4] | Potency [5] | Potency [18] | Potency [6] | outcome [8] | Potency [9] | Potency [17] | Potency [10] | Potency [11] | Potency [12] | outcome [14] | outcome [15] | outcome [16] | outcome [19]

NC(=O)N(O)[C@@H]1COc2cc(OCc3ccccc3)ccc21
active: Potency [11] 13700 nM
inactive: Potency [1] | Potency [2] | Potency [3] | Potency [4] | Potency [5] | Potency [6] | outcome [8] | Potency [9] | Potency [17] | outcome [14] | outcome [15] | outcome [16]

CCC(C(=O)OCCOCCN(CC)CC)c1ccccc1 (configuration not stated)
inactive: Potency [1] | Potency [2] | Potency [3] | Potency [4] | Potency [5] | Potency [6] | Potency [7] | Potency [17] | Potency [10] | Potency [12] | Potency [13] | outcome [14] | outcome [15] | outcome [16]

Nc1nc(Cl)nc2c1ncn2[C@@H]1O[C@H](CO)[C@@H](O)[C@@H]1F
inactive: Potency [1] | Potency [3] | Potency [4] | Potency [5] | Potency [6] | Potency [7] | outcome [8] | Potency [9] | Potency [11] | Potency [12] | outcome [14] | outcome [15] | outcome [16]
active: Potency [2] 841 nM

CN1CCN(c2c(F)cc3c(=O)c(C(=O)O)cn4c3c2OCN4C)CC1
inactive: activity change [1] -1.02% [at 18.9 µM, stronger effect = higher value] | activity change, negative = inhibition [2] 2.85% [at 19 µM] | activation [3] -0.625% [at 19 µM] | activity change, negative = cytotoxicity [4] 0.471% [at 19 µM] | activity change, negative = cytotoxicity [5] 3.44% [at 19 µM] | activity change, negative = cytotoxicity [6] -1.98% [at 19 µM] | activation [7] -0.999% [at 19 µM] | cAMP activity change [8] 0.366% [at 18.9 µM] | activity change, negative = inhibition [9] -3.1% [at 19 µM] | activity change, negative = cytotoxicity [17] 0.0729% [at 19 µM] | activation [10] 1.06% [at 19 µM] | activity change, negative = inhibition [11] 0.0233% [at 18.9 µM] | activity change, negative = cytotoxicity [12] 10.3% [at 18.9 µM] | activity change, negative = cytotoxicity [13] 0.954% [at 19 µM] | viability change, negative = cytotoxic [14] 1.7% [at 15.8 µM] | activity change, negative = cytotoxicity [15] -7.56% [at 15.8 µM] | activation [16] -0.914% [at 15.8 µM] | activity, negative = inhibition [19] 2.89% [at 10.5 µM]
